Results on 40 sequences are retold here after the OligoGym collection.
Also: reference of the scale not given here.

The first experiment deals with WDR33. As to the kind of experiment: pooled miR-30 sensor sort-seq; sequence = guide strand. The following applies: shRNA.
As to TTGTAGTCTATGGTTTTTCGGT, the sensor-assay potency score (higher = more potent) was -0.753. In turn, TTAGATTATATCGATCTCGCAT came in with a sensor-assay potency score (higher = more potent) of 0.262. On the same count and under the same terms, to TTGAGGACCAGAACTACCTTGT belongs 0.395; to TAGTATATTGTAATGTAGCCAT, -0.402; to TTTATTTTGCATCCAAGCCTGC, -0.562. The sequence TTCAATTTTAAGTTGCTCCAGA came in with a sensor-assay potency score (higher = more potent) of 0.632. Still for that read-out and setting: the figure for TAGATTATATCGATCTCGCATT is -0.783; for TAGTATGGTCATTTGAGCCTGA it is 0.248.

For another experiment, the target named is WDR34. The description is as above. To be noted: shRNA.
Sequence ATACAGACAAGACACCATCTGC gave a sensor-assay potency score (higher = more potent) of -0.609. The same measure, in the same setting: to TTGAACTCCAGACAGTAGACAG belongs -1.12; to TTTGCTTGATCAAAACTGTGGG, 0.652; to AATTCTTGTTCAGCTCTCGGAT, -0.793. Regarding TTAAGCGTGCTCCAGTCCCCAT, the sensor-assay potency score (higher = more potent) was -1.36.

Sequence TTCTTGAGCTTGGTGCTCCGTG displayed a sensor-assay potency score (higher = more potent) of -0.384. Same read-out and setting: to TTGCTTGATCAAAACTGTGGGT belongs -0.138; to ATACTTGAGGGAGAGCTGCAGC, -0.787; to TTGAGGGAGAGCTGCAGCGAAG, -1.68.

Sequence ATCTGCTGCTGCTCGGTCCAGT displayed a sensor-assay potency score (higher = more potent) of -0.627. In turn, TTTCTGGAGATCAAACAGCTGC displayed a sensor-assay potency score (higher = more potent) of -0.424. On to TGCTTGATCAAAACTGTGGGTT, for which the sensor-assay potency score (higher = more potent) is -0.0783.

In a further experiment the target is WDR38. The description is as above. The following applies: shRNA.
Regarding TTGACGTCTAGTCTGATCGGCA, the sensor-assay potency score (higher = more potent) is -0.321. Still for that read-out and setting: the figure for ATATTTGACGTCTAGTCTGATC is -0.981. In turn, TTTCCTGTGTTGCAGTCCCAGA yielded a sensor-assay potency score (higher = more potent) of -1.04. Consider TTCAGTTGGATAAGCAGGCTGC, for which the sensor-assay potency score (higher = more potent) is -0.0722. The same measure, in the same setting: the figure for TTTGACGTCTAGTCTGATCGGC is 1.06; for TTTCACTCTCCGCACGGCCAGC it is -1.51; for TTCTGAGCCTGTGAGCAGCATC it is -1.23. The same measure, in the same setting: the figure for TTGACCATGCGGGAATAGCCGG is -1.06. In turn, TGACCGTCTCCACACTCCGTTG yielded a sensor-assay potency score (higher = more potent) of -1.74. Consider TGAGCCTGTGAGCAGCATCTGG, for which the sensor-assay potency score (higher = more potent) is -1.58. The same measure, in the same setting: the figure for TAGTCTGATCGGCAGCTCCAGA is -1.14; for TTGGTGACCCTTCAGGACCCGC it is -1.34.

A further experiment concerns the target WDR59. The description is as above. To be noted: shRNA.
In turn, TTAGCTTTCATGGTGGATGTGA had a sensor-assay potency score (higher = more potent) of 0.497. Still for that read-out and setting: the figure for TTCACCAGCATCTTGACACGAT is 0.208; for TAGACAACACACAAAGCGCAGC it is -0.806; for TAACCTGCTCCGCAGAACCTGG it is -1.45. The same measure, in the same setting: the figure for TTCAGCTCGCTTCTCTCTCAGA is -0.891. Sequence TAAAGCTAGGATATCGACTATG showed a sensor-assay potency score (higher = more potent) of -0.97. The same measure, in the same setting: to TACTAGAATTTTATTAGCCAAG belongs -1.53.

The sequence TTGCAGATGGCACACTGCGTGC had a sensor-assay potency score (higher = more potent) of -1.5.
